TRHR PAM: allosterically enhances the human TRH receptor; actives 0.66% (n = 360,000); enhancement, % at 2 µM; TRHR cells, fluo-8 calcium fluorescence, EC20 TRH enhancement; P34981; in the data active = enhancement above about 30%; note: 0% is about no effect
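Enhancer read-out: after compound pinning and an initial kinetic agonist-mode read, an EC20 of TRH (10 nM final) was injected and fluo-8 calcium signal (Ex 480/Em 530) followed at 1 s/cycle for 100 cycles in TRHR-expressing cells.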
TRHR agonist: agonists of human TRH receptor | P34981 | TRHR cells, calcium flux fluo-8, FDSS agonist mode | activation, % at 2 µM | actives 0.18% (n = 360,000) | AID 493084; note: 0% is about no effect
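Read-out: compound-evoked intracellular calcium rise in TRHR cells, fluo-8 dye, kinetic FDSS fluorescence at 1 s/cycle following a 10-cycle baseline. Cells cultured overnight before dye loading (30 min–1.5 h, RT).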
D1 PAM: human D1 dopamine receptor positive modulation | AID 504651 | potentiation, % at 10 µM | actives 0.036% (n = 360,000) | HEK293 TREx D1 cells, calcium flux, dopamine EC20 potentiation | P21728; in the data active = potentiation above about 30%; note: 0% is about no effect
Target sequence (P21728 whole entry, looked up): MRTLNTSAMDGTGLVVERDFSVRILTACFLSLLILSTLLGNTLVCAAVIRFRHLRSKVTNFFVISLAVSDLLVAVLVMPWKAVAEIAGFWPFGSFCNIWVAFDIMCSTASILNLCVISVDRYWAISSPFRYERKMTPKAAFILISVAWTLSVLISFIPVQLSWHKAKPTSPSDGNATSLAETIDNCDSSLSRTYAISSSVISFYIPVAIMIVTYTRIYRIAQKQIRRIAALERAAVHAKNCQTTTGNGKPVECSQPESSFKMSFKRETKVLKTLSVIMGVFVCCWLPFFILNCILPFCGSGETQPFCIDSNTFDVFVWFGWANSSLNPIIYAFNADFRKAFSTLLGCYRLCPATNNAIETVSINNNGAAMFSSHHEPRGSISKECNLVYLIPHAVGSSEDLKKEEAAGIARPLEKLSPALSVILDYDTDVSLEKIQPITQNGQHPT
D1 ag: activates the human D1 dopamine receptor; activation, % at 2 µM; HEK293 T-REx D1 cells, calcium flux, agonist mode; actives 1% (n = 360,000); P21728; note: 0% is about no effect
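Agonism was scored from calcium flux recorded over 180 s (1 read/s) after pintool compound addition, following a 10-cycle baseline. Cells were inducible force-coupled HEK293 TREx D1, plated overnight at 30 C and loaded with no-wash calcium dye.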
D1 antag: blocks dopamine activation of the human D1 receptor; P21728; HEK293 TREx D1 cells, calcium flux, dopamine EC80; hits give low values; actives 3.2% (n = 360,000); activity change, negative = inhibition, % at 10 µM; AID 504652; in the data active = activity change below about -30%; note: % is set by controls: 0 for no effect and ±100 for the full control effect
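Inducible Hek293 Trex D1 cells (tetracycline, overnight, 30 C). Calcium dye 30–90 min RT. Antagonist mode: EC80 dopamine added after 180 s compound read.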
Active calls of the source: *; · = no result given; ! = not confirmed by another sample. Most compounds without a hit are left out; they make up all but 4.7% or so of the library. Cut-off read from the data, not from the text of the source, unless noted: active = activation above about 30%; inactive = the rest.

SMILES | TRHR PAM | TRHR agonist | D1 PAM | D1 ag | D1 antag
CC1Cc2ccccc2N1CC(=O)N(C)c1c(N)n(Cc2ccccc2)c(=O)[nH]c1=O (stereo not given) | -1.8 | 1.5 | -2.0 | 3.9 | -7.8
Cc1ccc(NC(=O)C2CCN(S(=O)(=O)c3ccc4c(c3)CCCC(=O)N4)CC2)c(Cl)c1 | 4.1 | -0.5 | -3.1 | 2.2 | -0.5
O=C1c2cccc([N+](=O)[O-])c2C(=O)N1c1c[nH]c(=O)[nH]c1=O | 30.3* | 0.0 | 1.3 | 0.9 | -11.0
CNC(=O)c1c(NC(=O)c2ccc(S(=O)(=O)N3CCCCC3)cc2)sc2c1CCC2 | 0.7 | 0.3 | -0.8 | 0.0 | 0.7
CCc1ccc2oc(C(=O)Nc3cc(C)ccc3C)cc(=O)c2c1 | -2.1 | -0.8 | 2.7 | -1.5 | 9.6
CN(C)c1ccc(C(=O)Nc2c(C(=O)NC(C)(C)C)oc3ccccc23)cc1 | -2.8 | 0.5 | -2.5 | 1.2 | 9.4
Cc1cccc2nc(CSc3nc4ccc([N+](=O)[O-])cc4[nH]3)cn12 | 3.7 | -2.6 | -21.7 | 0.3 | -37.4*
O=C(NCc1ccccc1Cl)C1CCN(S(=O)(=O)c2ccc3c(c2)CCCN3C(=O)C2CCC2)CC1 | 7.7 | -0.3 | 2.2 | 1.1 | 22.5
Cc1nc2ccn(Cc3ccco3)c(=O)c2cc1C(=O)Nc1ccc(F)cc1 | 1.7 | -0.4 | -7.7 | 0.0 | 1.3
Cc1cc(C)cc(NC(=O)C2CCC(CNS(=O)(=O)c3ccc4c(c3)C(C)(C)C(=O)N4C)CC2)c1 (stereo not given) | 5.4 | -0.1 | -3.0 | 6.2 | 8.4
Cc1ccc(/C=C/C(=O)N2CCCC(C)C2)cc1 (stereo not given) | -0.9 | -0.3 | -2.5 | 1.2 | -3.5
COc1ccc(C(C)NCCC(c2ccc(OC(C)C)cc2)c2ccccc2OC)cc1 (stereo not given) | 5.8 | 3.3 | 9.4 | 38.4* | 18.6
N=c1sccn1CC(=O)Nc1cc(Cl)ccc1Oc1ccccc1 | -14.3 | 1.9 | -2.2 | 55.5* | -10.6
O=C(c1cc(-c2ccccc2)on1)N1CCc2ccccc2C1 | 36.1* | 1.1 | -6.1 | 1.4 | 0.1
COc1ccc(NC(=O)CN(C)S(=O)(=O)c2ccc3c(c2)CCCN3C(C)=O)cc1 | -0.8 | -0.1 | -0.6 | 0.5 | -42.5*!
CC(CNC(=O)Cn1ccc2cc(S(=O)(=O)N3CCCCCC3)ccc21)c1ccccc1 (stereo not given) | 3.7 | -0.8 | -0.5 | 14.4 | -6.4
N=C1/C(=C\c2ccc(-c3cccc(Cl)c3)o2)C(=O)N=C2SC=C(c3ccccc3)N12 | 2.4 | 1.0 | 4.8 | -0.1 | 5.1
Cn1c(=O)nc2n(Cc3ccccc3)c3ccccc3cc-2c1=O | 30.7* | -0.3 | 1.2 | 2.7 | -14.4
O=C(c1cccs1)c1cn(CCOc2ccc(F)cc2)c2ccccc12 | 4.1 | -0.3 | -5.3 | 34.6* | 29.4
C/C(=N\Nc1ccc(C(=O)O)cc1)c1ccc(Br)cc1 | 0.1 | 0.0 | -5.8 | 0.6 | -9.1
CC1(C)C2CCC1(CS(=O)(=O)N1CCC(C(N)=O)CC1)C(=O)C2 (stereo not given) | 1.9 | 0.7 | -3.5 | 3.8 | 12.7
Cc1cccc(C(C)(C)C)c1OCCOCCN1CCCC1 | 4.0 | 0.3 | 8.0 | 4.7 | -7.4
Cc1ccc(N2C(=O)/C(=C\c3ccc(C(C)C)cc3)N=C2SC2CCOC2=O)cc1 (stereo not given) | -3.2 | 0.1 | -10.5 | 1.9 | -38.3*
CC(C)(C)C(=O)Nc1sc2c(c1C#N)CCN(Cc1ccccc1)C2 | 0.1 | 11.3 | 5.8 | 33.4* | 3.0
Cc1ccc(S(=O)(=O)N2CCN(C(=O)c3ccnn3C)CC2)cc1C | -6.0 | -0.4 | -4.5 | 1.5 | -33.6*
SMILES | TRHR PAM | TRHR agonist | D1 PAM | D1 ag | D1 antag
N=c1n(Cc2ccccc2)c2ccccc2n1CC(O)COc1ccccc1 (stereo not given) | 0.2 | 0.4 | -7.8 | 25.4 | -30.9*
CCc1ccc(NC(=O)C2CCCN(S(=O)(=O)c3ccc4c(c3)CCCN4C(C)=O)C2)cc1 (stereo not given) | 14.8 | 0.1 | -9.6 | 2.8 | -32.4*!
Cn1cc(S(=O)(=O)N2CCCCC2)cc1C(=O)Nc1ccc(OC(F)(F)F)cc1 | 2.8 | 0.0 | -4.4 | -0.3 | -25.9
Cc1cc(N2CCOCC2)nc2ccc(NC(=O)CCC(=O)N3CCN(c4ccccc4F)CC3)cc12 | 2.2 | 0.4 | 0.4 | 0.5 | -42.6*
Cc1ccccc1NC(=O)N1CCC(CN2CCCC2)CC1 | -5.7 | -0.3 | 1.4 | -2.1 | 3.2
CS(=O)(=O)N(CC(=O)N1CCN(c2ccc(F)cc2)CC1)c1ccc(F)c(Cl)c1 | 39.3* | 0.3 | 0.5 | -1.2 | ·
O=C(Nc1cccn(Cc2ccccc2)c1=O)NC1CCCCC1 | -7.2 | -0.1 | -7.5 | 3.1 | 4.3
COc1cc(/C=C/C(=O)c2ccc3c(c2)OCO3)cc(Cl)c1O | 22.2 | 196.6* | · | 246.3* | -22.3
